Here are results for 13 compounds from PubChem BioAssay (NCATS).

“And” between values parts separate entries of the source, which are not always exact repeats. Equal entries are not always repeated. Records with an inconclusive call do not appear. Unmarked numbers belong to inactive results. The call rests on the fitted dose curve; in most records, active means well fitted activation curve with a large enough effect; inconclusive means small, poorly fitted or top-dose-only effect; inactive means no such curve, though single readings can be large or run the other way.

Cellular tumor antigen p53 (Homo sapiens), sequence (P04637 whole entry, looked up): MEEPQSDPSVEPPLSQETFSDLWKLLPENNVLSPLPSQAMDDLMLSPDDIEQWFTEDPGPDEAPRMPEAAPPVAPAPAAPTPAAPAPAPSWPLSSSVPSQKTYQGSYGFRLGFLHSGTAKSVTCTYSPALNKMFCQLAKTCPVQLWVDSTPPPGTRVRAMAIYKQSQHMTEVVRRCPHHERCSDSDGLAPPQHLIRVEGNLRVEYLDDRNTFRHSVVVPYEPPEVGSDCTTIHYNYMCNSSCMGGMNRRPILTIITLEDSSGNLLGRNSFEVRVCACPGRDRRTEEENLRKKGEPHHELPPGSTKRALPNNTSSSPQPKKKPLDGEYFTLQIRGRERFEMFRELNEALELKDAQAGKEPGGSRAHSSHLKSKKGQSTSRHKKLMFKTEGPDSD

The assay addresses Cellular tumor antigen p53 (Homo sapiens) (UniProt P04637). Kind of assay: Primary qHTS for small molecule compounds that upregulate eGFP-tagged delta133p53alpha (in N-terminal) cells. (AID 2060322).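 Further: series mostly up to about 56 µM; 0% = DMSO vehicle and 100% = reference activator; nearly all actives have a fitted effect of over 75% in size.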 Conditions: NCI-H358 eGFP-delta133p53alpha fluorescence, 24 h; activation: active compounds read high. In short, it runs like this: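 NCI-H358 cells pre-induced 24 h with 10 ng/ml doxycycline to express N-terminal eGFP-delta133p53alpha, then dosed 24 h at 37C without doxycycline; fixed, Hoechst-stained, GFP intensity by laser scanning cytometry, normalized to DMSO (0%) and 57.5 uM 5-azacytidine (100%).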
For the compound `O=C1OC2(c3ccccc31)c1cc(I)c(O)c(I)c1Oc1c2cc(I)c(O)c1I`, the activation was -36.8%.
The figure for `CN1CCCN=C1COC(=O)C(O)(c1ccccc1)C1CCCCC1` (stereo not drawn) is 2.51%.
Under `COc1cnc(NS(=O)(=O)c2ccc(N)cc2)nc1` stands 2.51% and 10.3%; under `CN[C@H]1[C@@H](O)[C@@H]2O[C@@H]3O[C@H](C)CC(=O)[C@]3(O)O[C@@H]2[C@@H](NC)[C@H]1O`, -7.34%; under `CCN(CC)CC(=O)OCC(=O)[C@@]1(O)CC[C@H]2[C@@H]3CCC4=CC(=O)CC[C@]4(C)[C@H]3[C@@H](O)C[C@@]21C`, -4.18%.
Under `CC1(C)S[C@@H]2[C@H](NC(=O)[C@H](N)c3ccccc3)C(=O)N2[C@H]1C(=O)O` stands -15.3%.
In the case of `C[C@H]1C[C@H](O)c2ccsc2S1(=O)=O`, the activation was -26.6%.
Under `Cc1ccc(C(=O)c2ccc(CC(=O)O)n2C)cc1` stands 14.1%.
Under `CCC[C@@H]1C[C@@H](C(=O)N[C@@H]([C@H]2O[C@H](SC)[C@H](O)[C@@H](O)[C@H]2O)[C@@H](C)O)N(C)C1` stands -5.08%; under `CCCCCCCC/C=C\CCCCCCCCN`, -16.7%.
Regarding `CCN1CCN(C(=O)N[C@H](C(=O)N[C@@H]2C(=O)N3C(C(=O)O)=C(CSc4nnnn4C)CS[C@@H]23)c2ccc(O)cc2)C(=O)C1=O`, the activation was 19.4%.
Under `CC(CNC1CCCCC1)OC(=O)c1ccccc1` (stereo not drawn) stands -9.21%.
Under `CCOc1ccc(Cc2nccc3cc(OCC)c(OCC)cc23)cc1OCC` stands -22.6%.
